This note sets out measurements from PubChem BioAssay (NCI).

Molecules are shown by their SMILES. Compounds without any hit were thinned out: in the full panel of roughly 83,000, 20% have a hit.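 Negative percent growth values reflect cell death: -40 means 40% of the cells present at the start died, and -100 means all died.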 Values without a mark were called inactive. Activity calls are given as the source filed them.

The assay deals with HCC-2998 colon. The assay can be described thus: NCI-60 one-dose screen, 48 h (100 = growth as untreated, 0 = no growth, -100 = all killed). Conditions: 10 µM unless noted. As for the experimental part: Growth inhibition of the HCC-2998 human tumor cell line is measured as a screen for anti-cancer activity. Cells are grown in 96 well plates and exposed to the test compound for 48 hours. Compounds are tested at a single concentration, which is 10^-5 M for most compounds. The reported endpoint is percent growth (GI% or GIPRCNT), where numbers from 0 - 100% represent growth inhibition, and numbers from -100% - 0 represent cell death. For example, a value of 40 represents 60% growth inhibition. A value of 0 means no net growth occurred over the course of the experiment. A value of -40 indicates 40% of cells at the beginning of the experiment died by the end of the experiment. A value of -100 means all cells are dead at the end of the experiment.
NCI-60 Human Tumor Cell Lines Screen was performed using the standard one-dose NCI protocol, which is described in more detail at https://dtp.cancer.gov/discovery_development/nci-60/default.htm.
Compounds with GIPRCNT values below 10 were considered active. Activity score was based on GIPRCNT using the following formula: […]
Score is 0 for GIPRCNT values of 100 or above, 50 for GIPRCNT values of 0, and 100 for GIPRCNT values of -100.
Take `COc1ccc(-c2cc(=O)c3c(OC)c4ccoc4c(/C=C/C=O)c3o2)cc1`: the growth was 92.3%.

On to `O=c1c2cccc(F)c2sc2c(N3CCNCC3)nc3ccccc3c12`, for which the growth was -6.49% (active). Then `OC(c1ccccc1)c1nnc(SCc2ccccc2)n1Cc1ccccc1` (stereo not given), with 111%. Regarding `O=C(Cn1cc(COc2ncnc3c2cnn3-c2ccccc2)nn1)Nc1ccccn1`, the growth was 120%. As to `CCCCOCc1cc(CN2CCN(C)CC2)c(O)c2ncccc12`, the growth was 57.8%. In the case of `CCOC(=O)c1cc2c(n1Cc1ccccc1)-c1oncc1CCC2`, the growth was 87.5%. Turning to `O=C(Nc1ccc(I)cc1F)c1cc(F)ccc1O`, the growth is 8.95% (active).

`O=S1(=O)N(Cc2ccccc2)[C@@H](Cc2ccccc2)C2O[C@H]2[C@H](Cc2ccccc2)N1Cc1ccccc1` (stereo not given in full): the growth is 61.4%. `CCn1c(-c2nonc2Nc2ccc(OC)cc2)nc2ccccc21`: the growth was 111%.

In the case of `CCOC(=O)C1(C(=O)OCC)N=C(c2ccccc2)C=C1c1ccccc1`, the growth is 105%. On to `O=c1[nH]nnc2c1ncn2C1OC(CO)C(O)C1O` (stereo not given), for which the growth is 34.4%. `Cn1c(=O)n(C)c2cc(CNCCNc3ccnc4cc(Cl)ccc34)ccc21`: the growth was 27.4%. Regarding `NCCNc1nc2ccc(F)cc2c2c(=O)c3cc(F)ccc3sc12`, the growth was 14.8%. `O=C1C(Cl)=C(NCc2ccco2)C(=O)c2ccccc21`: the growth was 97.9%. In the case of `CNCCNc1nc2ccccc2c2c(=O)c3cc(OC)ccc3sc12`, the growth is -68.7% (active). On to `COc1ccc(C2Nc3ncnc(N)c3N=C3c4ccccc4C(=O)C32)cc1` (stereo not given), for which the growth was 104%.

For the compound `COc1ccc(C2c3ccc4ccccc4c3Oc3ncn(CCCn4ccnc4)c(=N)c32)cc1OC` (stereo not given), the growth is 73.3%. For the compound `CCN(CCO)CCNc1ccc(C)c2sc3cc(Cl)ccc3c(=O)c12`, the growth was -96.8% (active). Next, `CCN1C(=O)N(c2ccccc2)C2Nn3c(s/c(=C4\C(=O)N(C(C)C)c5ccccc54)c3=O)=NC21` (stereo not given): 112%; `CCOC(=O)c1c(C=O)nc2ccccc2c1/C=C/c1ccc(Cl)cc1`: 110%; `CC1=C(C(=O)OCC2CCN(C(=O)OC(C)(C)C)CC2)[C@H](c2cccc(C#N)c2)C2=C(CC(C)(C)CC2=O)N1`: 70.8%. Take `CCN1C(=O)N(CC)C2Nn3c(s/c(=C\c4ccccc4F)c3=O)=NC21` (stereo not given): the growth was 36.1%. Then `COc1cc2nc(NC3CCC3)nc(NC3CCN(C(C)C)CC3)c2cc1OC`, with 22.7%; and `COc1ccc(Cn2cc(Cn3c(=O)c(-c4nc5ccccc5[nH]4)cc4ccccc43)nn2)c(OC)c1OC`, with -11.7% (active); and `O=C(Cc1ccccc1)NC(c1ccc(Cl)cc1)c1c(O)ccc2ccccc12` (stereo not given), with 24.8%. As to `O=C1NC(=S)NC(=O)C1=Cc1cn(Cc2cn(Cc3cccc4ccccc34)nn2)c2ccccc12`, the growth was 100%. Consider `COC(=O)C1=Nc2ccc(F)cc2/C1=C/c1sc(=S)[nH]c1O`, for which the growth was 25%. With `NC(CCc1nc2ccccc2c(=O)[nH]1)C(=O)O` (stereo not given), the growth was 107%. Then `CCOC(=O)c1sc(-c2ccc(OS(=O)(=O)c3ccccc3[N+](=O)[O-])c(C=O)c2)nc1C`, with 111%; and `COc1ccc(/C(C#N)=C/c2nc3c(N4CCOCC4)nc(Cl)nc3n2C)cc1OC`, with 2.12% (active). Then `COc1cc2nc(-c3cccc4cccnc34)nc(NC3CCN(Cc4ccccc4)CC3)c2cc1OC`, with -91% (active); and `CC1=C(CC(=O)c2cccc([N+](=O)[O-])c2)C(=O)c2ccccc2C1=O`, with 96.9%.

For the compound `Cn1cc([C@@H]2Nc3ccc4[nH]ncc4c3[C@H]3[C@H]4CCC(C4)[C@H]32)c(C(F)(F)F)n1`, the growth was 82.8%. For the compound `NCCCNc1nc2ccccc2c2c(=O)c3cc(F)ccc3sc12`, the growth was -68.8% (active). As for `CC(C)C[C@H](C(=O)N[C@H](C(N)=O)C(C)C)N1CC=CCN(OCc2ccccc2)S1(=O)=O`, the growth was 108% [2.5 µM]. As to `Cc1ccc2cccc(Oc3ccc(Nc4ncnc5onc(-c6ccccc6)c45)cc3)c2n1`, the growth was 100%.

With `NCCOc1ncccc1/C=C1\c2ccccc2-c2ccc([N+](=O)[O-])cc21`, the growth is -82.2% (active). Take `O=C(NCc1ccccc1)C1CN(c2ccc(Cl)cc2)N(c2ccc(Cl)cc2)C1=O` (stereo not given): the growth was 99.4%. Take `O=c1c(-c2nc3ccccc3[nH]2)cc2ccccc2n1Cc1cn(Cc2ccc(N3CCOCC3)cc2)nn1`: the growth is 93.2%. As for `CCOc1ccc2c(c1)CN(Cc1ccc(Cl)cc1)CO2`, the growth is 86.4%.
